We go through 40 compounds from PubChem BioAssay (NCATS).

Inconclusive results are not listed. Entries that show only a call come without a potency. Activity calls are given as the source filed them. Calls follow the shape of the dose curve; as a rule, active = well fitted cell-killing curve with a large enough effect; inconclusive = small, poorly fitted or top-dose-only effect; inactive = flat fitted curve, though single readings scatter. Bridge positions count the residues as written; N and C are the ends. Square brackets hold non-standard residues; d marks the D form. Peptide text beside a SMILES is read from it. * marks the point of attachment. ξ: configuration not given here. Octanoyl(6-Me) = CCC(C)CCCCC(=O)*; ξThr(3R) = C[C@@H](O)C(N)C(=O)O; dDab = NCC[C@@H](N)C(=O)O; Dab = NCC[C@H](N)C(=O)O
Potency is read from the fitted curve at half-maximal effect.

The test can be described thus: Quantitative highthroughput screen to assess conditional lethalithy of P12 Ichikawa cells grown in RPMI1640 with dialyzed fetal bovine serum (RPMI+ds) (AID 1963880). Also: nearly all actives have a fitted effect of over 35% in size. As to conditions: ATP luminescence, 48 h; Potency: P12-Ichikawa viability; series mostly up to 45.8 µM. An excerpt:
Assay Provider: Jason Cantor Ph.D.
Department of Biochemistry
University of Wisconsin-Madison, Madison, WI, USA
Chemical screening studies have identified drug sensitivities across hundreds of cancer cell lines but most putative therapeutics fail to translate. Discovery and development of drug candidates in models that more accurately reflect nutrient levels in human blood is a major challenge. Here we performed high-throughput screens in conventional versus Human Plasma-Like Medium (HPLM) to identify compounds that were "missed" when screening using the artificial culture condition. Sets of conditional anticancer compounds spanned phases of clinical development and included non-oncology drugs were assessed. […] We also traced conditional phenotypes for several chemotherapeutics to availability of HPLM-specific metabolites and confirmed others for compounds whose reported targets are encoded by nonessential genes. Our findings establish generalizable strategies for exploiting conditional lethality in HPLM to reveal therapeutic candidates and mechanisms of action in cancer cells.
Described herein are the results of each viability screens against three cell lines: NOMO1 (an acute myeloid leukemia cell line); P12-Ichikawa (a T-cell acute lymphoblastic leukemia); and SEM (a B-cell ALL). Each assay was screened using 3 different cell culture media: homemade human plasma-Like medium with 10% dialyzed fetal bovine serum (HPLM+ds); RPMI1640 with 10% untreated FBS and 5mM glucose (RPMI+s); and RPMI1640 with 10% dialyzed fetal bovine serum and 5 mM glucose (RPMI+ds).
PROTOCOL TABLE (as described by Inglese J, Shamu CE and Guy RK. 2007)
SEQUENCE No. (e.g., 1, 2, 3, etc.); […] (e.g., Cells, Incubation, Reagent, etc.); VALUE and DESCRIPTION.
1; Cells; 5 uL; white, solid bottom 1536-well Greiner assay plate.
2; Compounds; 23 nL; Kalypsis pin tool (Wako USA) equipped with a 1536-well pin head to transfer to the assay plates.
3; Incubation; 48 hours; 37C incubation.
4; Reagent; 3 uL; CellTiter Glo (Promega).
5; Incubation; 5 min, room temperature
6; Detection; Luminescence, Viewlux PerkinElmer.
NOTES (numbers refer to Sequence numbers above)
1. Briefly, 5 ul of cell reagent was dispensed using a Multidrop Combi Dispenser. The NOMO1 and SEM cells were plated at 500 cells/well and the P12-Ichikawa line at 1000 cells/well.
2. After seeding the cells, 23 nL of MIPE 4.1 library compounds (in DMSO) were added to each plate using a Kalypsys 1536 Pintool dispenser. Bortezomib at final concentration of […] and DMSO were added to each plate as positive and negative controls respectively. For each screen, MIPE 4.1 compounds were added over an eleven-point concentration range […] in 3-fold dilutions.
3. Each plate was covered with a stainless steel gasketed lid to prevent evaporation and incubated for 48 hour at 37C, 95% relative humidity, and 5% CO2.
4-5. Three microliter CellTilter-GloTM luminescent substrate mix (Promega) reagent was added to the assay plate and incubated at room temperature for 5 min.
6. The luminescence signal was measured using a ViewLux (PerkinElmer) multiplate reader with a 2 second exposure time per plate. Data for each compound were normalized as percent viability such that measurements for DMSO and the empty well controls in each plate were defined as 100% and 0%, respectively.
On to `Nc1ccccc1NC(=O)c1ccc(CNC(=O)OCc2cccnc2)cc1`, for which the Potency is 2.35 µM (active).
As to `CN(CCOc1ccc(NS(C)(=O)=O)cc1)CCc1ccc(NS(C)(=O)=O)cc1`, the Potency entry is “inactive”.
`Cn1c(=O)c2c(ncn2CC(O)CO)n(C)c1=O` (stereo not given): the Potency result was “inactive”.
As for `CN1c2ccccc2C(=O)N2CCc3c([nH]c4ccccc34)C21` (stereo not given), the entry is “inactive”; as for `CN(C)CCC=C1c2ccccc2COc2ccc(CC(=O)O)cc21`, “inactive”.
In the case of `COc1cccc2nc(-c3cccs3)nc(NN3C(=O)C=C(C)C3=O)c12`, the Potency was 2.96 µM (active).
Take `CCCc1cc(=O)[nH]c(=S)[nH]1`: the Potency is 16.6 µM (active).
Take `OC[C@H]1OC(O)C[C@@H](O)[C@H]1O` (stereo not given in full): the Potency entry is “inactive”.
Take `Cc1cc(N2CCOCC2)cc2[nH]c(-c3c(NC[C@@H](O)c4cccc(Cl)c4)cc[nH]c3=O)nc12`: the Potency entry was “inactive”.
With `Cc1ccc(F)c(NC(=O)Nc2ccc(-c3cccc4[nH]nc(N)c34)cc2)c1`, the Potency entry is “inactive”.
As for `Cc1ccnc2c1NC(=O)c1cccnc1N2C1CC1`, the entry is “inactive”; as for `COc1ccc(S(=O)(=O)Nc2cc(-c3c(O)ccc4ccccc34)c(O)c3ccccc23)cc1`, 18.7 µM (active).
As for `Cc1cc(OCCCc2c(C(=O)O)n(Cc3cccnc3)c3c(-c4c(COc5ccc(N6CCN([S+](C)(=O)[O-])CC6)cc5)nn(C)c4C)cccc23)cc(C)c1Cl`, the Potency entry was “inactive”.
For the compound `Cc1cc(-c2ccc(CC(=O)Nc3ccc(-c4cccnc4)cc3)cc2)ccn1`, the Potency is 10.5 µM (active).
The entry for `CC(=O)NC[C@H]1CN(c2ccc(N3CCOCC3)c(F)c2)C(=O)O1` is “inactive”; for `CN[C@@H]1CN(c2ccc3c(=O)c(C(=O)O)cn(-c4nccs4)c3n2)C[C@@H]1OC` it is 8.12 µM (active); for `CC(C)(C)Cn1c(N)nc2ccc(-c3[nH]c(C(C)(C)C)nc3-c3ccc(F)cc3)nc21` it is “inactive”.
Take `COc1cc2c(Nc3ccc(Cl)c(Cl)c3F)ncnc2cc1OCC1C[C@@H]2CN(C)C[C@H]2C1`: the Potency was 16.6 µM (active).
The figure for `CC(C(=O)O)c1ccc2c(c1)CC(=O)c1ccccc1S2` (stereo not given) is 10.5 µM (active); for `C=CC1=C(C(=O)O)N2C(=O)[C@@H](NC(=O)C(=NO)c3csc(N)n3)[C@H]2SC1` it is “inactive”; for `CN1CCC(=C2c3ccccc3C=Cc3ccccc32)CC1` it is “inactive”.
Regarding `O=C(O)c1ccc2c(c1)nc(Nc1cccc(Cl)c1)c1ccncc12`, the Potency was 5.9 µM (active).
Turning to `CC(C)(O)CC[C@@H](O)[C@](C)(O)[C@H]1CC[C@@]2(O)C3=CC(=O)[C@@H]4C[C@@H](O)[C@@H](O)C[C@]4(C)[C@@H]3CC[C@]12C`, the Potency result was “inactive”.
Consider `O=C(CCCCCCNC(=O)c1cnc(N(c2ccccc2)c2ccccc2)nc1)NO`, for which the Potency is 5.9 µM (active).
On to `CCN(CC)CCNC(=O)c1ccc2nc(-c3ccccc3)c(-c3ccc(CN4CCC(n5c(=O)[nH]c6ccccc65)CC4)cc3)nc2c1`, for which the Potency was 2.64 µM (active).
Regarding `CNC(=O)c1ccc(N2C(=S)N(c3cnc(C#N)c(C(F)(F)F)c3)C(=O)C23CCC3)cc1F`, the Potency result was “inactive”.
Turning to `Nc1ccn([C@@H]2C(F)=C(CO)[C@@H](O)[C@H]2O)c(=O)n1`, the Potency was 6.6 µM (active).
`CC(=O)OC[C@@H]1O[C@@H](n2ccc(=O)[nH]c2=O)[C@H](OC(C)=O)[C@H]1OC(C)=O`: the Potency entry is “inactive”.
As to `COCCCN1CCC(NC(=O)c2cc(Cl)c(N)c3c2OCC3)CC1`, the Potency entry is “inactive”.
Consider `C=CCc1cccc(C=NNC(=O)CN2CCN(Cc3ccccc3)CC2)c1O`, for which the Potency is 13.2 µM (active).
The figure for `O=Nc1c(-c2c(O)[nH]c3cc(Br)ccc23)[nH]c2ccccc12` is 5.9 µM (active); for `C=C1C(=O)OC(CCCCCCCC)C1C(=O)O` (stereo not given) it is “inactive”; for `CNC(=O)CN1CCC(Oc2cc3c(Nc4cccc(Cl)c4F)ncnc3cc2OC)CC1` it is 3.32 µM (active).
In the case of `CC(=O)OCC(=O)[C@@]1(O)CC[C@H]2[C@@H]3CCC4=CC(=O)CC[C@]4(C)[C@@H]3C(=O)C[C@@]21C`, the Potency result is “inactive”.
As for `COc1cccc2c(NCc3ccccc3)nc(-n3c(N)nc4ccccc43)nc12`, the figure is 18.7 µM (active); as for `CCC(C)CCCCC(=O)N[C@@H](CCN)C(=O)NC(C(=O)N[C@H](CCN)C(=O)N[C@@H]1CCNC(=O)C([C@@H](C)O)NC(=O)[C@@H](CCN)NC(=O)[C@@H](CCN)NC(=O)[C@@H](CC(C)C)NC(=O)[C@H](Cc2ccccc2)NC(=O)[C@H](CCN)NC1=O)[C@@H](C)O` (stereo partly drawn) ({Octanoyl(6-Me)}-[Dab][ξThr(3R)][dDab][dDab][Dab]F[dL][dDab][dDab][ξThr(3R)]; lactam 4-C), “inactive”; as for `COc1ccc(F)c(F)c1C(=O)c1cnc(NC2CCN(S(C)(=O)=O)CC2)nc1N`, 11.8 µM (active).
As to `Cn1cc(-c2cnn3c(N)c(Br)c([C@H]4CCCNC4)nc23)cn1`, the Potency is 2.64 µM (active).
Take `CC(C)(C)[N+]([O-])=Cc1ccc(S(=O)(=O)O)cc1S(=O)(=O)O`: the Potency entry was “inactive”.
The entry for `CN(C)S(=O)(=O)c1ccc2c(c1)C(=Cc1cc3c([nH]1)CCCC3)C(=O)N2` is “inactive”.
